PubChem BioAssay (Tox21)
Several values for one entry are separate records, joined by “and”; a condition that tells them apart may be missing. Identical values can stand only once. Inconclusive results are not listed. Where a call stands in place of a potency, no number is given. The source holds several records for some structures; these can differ, active in one and inactive in another. Activity calls are given as the source filed them. Unless noted, calls follow the shape of the dose curve; as a rule, active = well fitted curve in the direction sought with a large enough effect in the repeat runs; inconclusive = weak or mixed curves; inactive = no such curve, though single readings can be large; an effect the other way counts as inactive or inconclusive.

What was measured:
[1] = qHTS assay for small molecule agonists of the p53 signaling pathway (AID 651631; calls by dose curve; also: nearly all actives have a fitted effect of over 15% in size)
Summary of the method: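 We treat p53RE-bla HCT-116 cells with compounds for 16 h at 37 °C, add LiveBLAzer B/G FRET substrate for 2 h at room temperature, and measure fluorescence intensity.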

[2] = qHTS assay for small molecules that induce genotoxicity in human embryonic kidney cells expressing luciferase-tagged ATAD5 (AID 651632); also: nearly all actives have a fitted effect of over 15% in size
Summary of the method: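 Luminescent reporter readout, HEK293T ATAD5-luc line: 16 hr drug exposure (37C, 5% CO2) followed by Amplite, 30 min RT.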

[3] = qHTS assay for small molecule agonists of the p53 signaling pathway - cell viability (AID 651633; calls by dose curve;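 also: p53RE-bla HCT reporter cells with a stable beta-lactamase p53 reporter; series mostly up to about 83 µM; nearly all actives have a fitted effect of over 30% in size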)
Summary of the method: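 p53RE-bla cells were treated with compound for 16 hours at 37 C. Cytotoxicity was then measured as CellTiter-Glo luminescence after 30 min at room temperature.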

[4] = qHTS assay for small molecules that induce genotoxicity in human embryonic kidney cells expressing luciferase-tagged ATAD5 - cell viability (AID 651634; calls by dose curve; also: nearly all actives have a fitted effect of over 25% in size)
Summary of the method: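 Viability read: CellTiter-Fluor fluorescence, 30 min at 37C. Cells: HEK293T, luciferase-tagged ATAD5. Exposure: 15.5 hr, 37C, 5% CO2, compound or DMSO vehicle.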

[5] = qHTS assay for small molecule disruptors of the mitochondrial membrane potential - cell viability (AID 720634; calls by dose curve;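 also: human HepG2 liver cancer cells; series mostly up to about 83 µM; nearly all actives have a fitted effect of over 20% in size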)
Summary of the method: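 HepG2, 1 hr compound, 37 C. ATP luminescence via CellTiter-Glo, 30 min RT, same well as m-MPI.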

[6] = qHTS assay for small molecule disruptors of the mitochondrial membrane potential (AID 720635); also: potency is read from the fitted curve at half-maximal effect
Summary of the method: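 HepG2 cells exposed to compound 1 hr at 37C, then Mito-MPS dye 30 min. Ratio read of aggregate (540/590 nm) versus monomer (490/535 nm) fluorescence.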

[7] = qHTS assay to test for compound auto fluorescence at 590 nm (red) in HepG2 cells (AID 720674)
Summary of the method: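 Seeding: 2,000 HepG2 cells/well, MEM/10% FBS, overnight 37 C. Dosing: compound vs DMSO. Incubation: 1 hr, 37 C, 5% CO2. Read: fluorescence 540 ex/590 em, Rose Bengal sodium as red reference.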

[8] = qHTS assay to test for compound auto fluorescence at 535 nm (green) in HepG2 cells (AID 720675)
[9] = qHTS assay to test for compound auto fluorescence at 460 nm (blue) in HEK293 cells (AID 720678)
Summary of the method: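 Auto fluorescence in the blue band was quantified as triamterene equivalency. HEK293 cells were seeded at 2,000/well, dosed after a 4-5 hr attachment, and kept overnight at 37C before the 405/460 nm reading.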

[10] = qHTS assay to test for compound auto fluorescence at 590 nm (red) in HEK293 cells (AID 720679)
Summary of the method: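 Autofluorescence equivalency to Rose Bengal sodium, 540/590nm, in HEK293 cells exposed overnight to 23 nL compound per well.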

[11] = qHTS assay to test for compound auto fluorescence at 535 nm (green) in HEK293 cells (AID 720680)
[12] = qHTS assay to test for compound auto fluorescence at 460 nm (blue) in HEK293 cell free culture (AID 720681)
Summary of the method: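 Compounds were added to cell-free DMEM with 10% FBS and fluorescence read directly. The blue channel used 405 nm excitation and 460 nm emission, with triamterene as the reference fluorophore.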

[13] = qHTS assay to test for compound auto fluorescence at 535 nm (green) in HEK293 cell free culture (AID 720682)
Summary of the method: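 Green-channel intensity (Ex/Em 485/535 nm) was recorded from compound-treated wells containing only DMEM with 10% FBS. Fluorescein provided the equivalency standard.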

[14] = qHTS assay to test for compound auto fluorescence at 590 nm (red) in HEK293 cell free culture (AID 720683)
Summary of the method: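 Cell-free wells of DMEM with 10% FBS received compound, and intrinsic fluorescence was read at excitation/emission 540/590 nm. Values expressed as equivalence to Rose Bengal sodium.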

[15] = qHTS assay to test for compound auto fluorescence at 590 nm (red) in HepG2 cell free culture (AID 720684)
Summary of the method: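 Compound was pinned into wells holding MEM with 10% FBS and no cells, and red fluorescence was read at Ex/Em 540/590 nm. Signal is expressed as auto fluorescence equivalency relative to Rose Bengal sodium.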

[16] = qHTS assay to test for compound auto fluorescence at 460 nm (blue) in HepG2 cell free culture (AID 720685)
Summary of the method: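 Compound (23 nL) or DMSO pinned into cell-free MEM with 10% FBS; blue fluorescence read at 405/460 nm excitation/emission, expressed as auto-fluorescence equivalency to triamterene.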

[17] = qHTS assay to test for compound auto fluorescence at 535 nm (green) in HepG2 cell free culture (AID 720686)
[18] = qHTS assay to test for compound auto fluorescence at 460 nm (blue) in HepG2 cells (AID 720687)
Summary of the method: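 HepG2 cells in MEM with 10% FBS, attached overnight at 37 C, were exposed to compound or DMSO for 1 hr at 37 C, 5% CO2. Blue fluorescence was read at 405/460 nm, with triamterene as reference fluorophore.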

[19] = target: Glucocorticoid receptor (Homo sapiens) (UniProt P04150); assay: qHTS assay to identify small molecule agonists of the glucocorticoid receptor (GR) signaling pathway (AID 720691; active = well fitted activation curve with a large enough effect in the signal ratio in the repeat runs, not every such curve was filed as active; the % refers to the signal ratio)
Summary of the method: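 qHTS in GR-bla HeLa cells: 4 h settling at 37 C/5% CO2, 18 h compound incubation at 37 C, 2 h LiveBLAzer B/G FRET substrate at room temperature, fluorescence intensity measured.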

[20] = target: Glucocorticoid receptor (Homo sapiens) (UniProt P04150); assay: qHTS assay to identify small molecule antagonists of the glucocorticoid receptor (GR) signaling pathway (AID 720692; active = well fitted inhibition curve with a large enough effect in the signal ratio in the repeat runs, not every such curve was filed as active; the % refers to the signal ratio)
Summary of the method: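 Inhibition of glucocorticoid signalling is measured in HeLa cells with a GRE-controlled beta-lactamase reporter; cells are co-treated with compound and 5 nM dexamethasone (final) for 18 h before FRET substrate readout.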

Glucocorticoid receptor (Homo sapiens), sequence (P04150 whole entry, looked up): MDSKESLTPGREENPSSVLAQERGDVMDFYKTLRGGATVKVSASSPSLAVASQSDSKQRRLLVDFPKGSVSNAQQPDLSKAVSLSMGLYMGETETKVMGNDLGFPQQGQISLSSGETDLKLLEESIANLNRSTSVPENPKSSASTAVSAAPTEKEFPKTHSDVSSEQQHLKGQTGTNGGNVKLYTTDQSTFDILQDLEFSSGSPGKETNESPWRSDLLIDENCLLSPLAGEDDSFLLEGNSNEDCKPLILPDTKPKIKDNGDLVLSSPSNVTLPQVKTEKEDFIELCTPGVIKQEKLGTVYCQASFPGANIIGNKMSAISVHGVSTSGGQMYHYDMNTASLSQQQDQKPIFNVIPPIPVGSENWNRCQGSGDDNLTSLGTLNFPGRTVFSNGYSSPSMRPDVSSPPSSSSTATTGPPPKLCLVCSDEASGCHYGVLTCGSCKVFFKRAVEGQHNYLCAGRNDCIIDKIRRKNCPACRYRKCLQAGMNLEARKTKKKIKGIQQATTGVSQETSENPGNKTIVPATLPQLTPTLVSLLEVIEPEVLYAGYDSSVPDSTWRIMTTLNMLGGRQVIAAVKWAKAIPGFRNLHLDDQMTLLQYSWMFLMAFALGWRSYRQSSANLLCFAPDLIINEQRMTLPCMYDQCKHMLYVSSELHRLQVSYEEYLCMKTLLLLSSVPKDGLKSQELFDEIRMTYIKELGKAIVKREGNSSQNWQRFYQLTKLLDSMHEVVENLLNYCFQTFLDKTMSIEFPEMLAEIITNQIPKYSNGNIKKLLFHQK

Compound	Potency [1]	Potency [2]	Potency [3]	Potency [4]	Potency [5]	Potency [6]	outcome [7]	outcome [8]	outcome [9]	outcome [10]	outcome [11]	outcome [12]	outcome [13]	outcome [14]	outcome [15]	outcome [16]	outcome [17]	outcome [18]	outcome [19]	Potency [20]
O=C(O)C(Br)Br	inactive	inactive	inactive	inactive	inactive	inactive	inactive	inactive	inactive	inactive	inactive	inactive	inactive	inactive	inactive	inactive	inactive	inactive	inactive	
CN(C)C(=O)Nc1cccc(C(F)(F)F)c1	inactive	inactive	inactive	inactive	inactive	inactive	inactive		inactive	inactive	inactive	inactive	inactive	inactive	inactive	inactive	inactive	inactive		
CCOP(=S)(OCC)Oc1ccc([N+](=O)[O-])cc1	inactive	inactive	inactive	inactive	inactive	55.1 µM (active) and inactive	inactive		inactive	inactive	inactive	inactive		inactive	inactive	inactive	inactive	inactive	inactive	
COS(=O)(=O)OC	inactive	inactive	inactive	inactive	inactive	inactive	inactive	inactive	inactive	inactive	inactive	inactive		inactive	inactive	inactive	inactive	inactive	inactive	inactive
CCOC(=O)CC(SP(=O)(OC)OC)C(=O)OCC (stereo not given)	inactive	inactive	inactive	inactive	inactive	inactive	inactive		inactive	inactive	inactive	inactive		inactive	inactive	inactive	inactive	inactive	inactive	
N#Cc1cccc(C#N)c1	inactive	inactive	inactive	inactive	inactive	inactive	inactive	inactive	inactive	inactive	inactive	inactive		inactive	inactive	inactive	inactive	inactive	inactive	
CCOc1ccc(N)cc1	inactive	inactive	inactive	inactive	inactive	inactive	inactive		inactive	inactive	inactive	inactive	inactive	inactive	inactive	inactive	inactive	inactive	inactive	
CCSC(=O)N1CCCCCC1	inactive	inactive	inactive	inactive	inactive	inactive	inactive		inactive	inactive	inactive	inactive	inactive	inactive	inactive	inactive	inactive	inactive		
OCC(O)CCl (stereo not given)	inactive	inactive	inactive	inactive	inactive	inactive	inactive	inactive	inactive	inactive	inactive	inactive	inactive	inactive	inactive	inactive	inactive	inactive	inactive	
CC(C)c1cccc(C(C)C)c1O	inactive	inactive	inactive	inactive	inactive	54.3 µM (active) and 61.1 µM (active)	inactive	inactive	inactive	inactive	inactive	inactive		inactive	inactive	inactive	inactive	inactive		
CNC(=O)O/N=C/C(C)(C)S(C)(=O)=O	inactive	inactive	inactive	inactive	inactive	inactive	inactive	inactive	inactive	inactive	inactive	inactive	inactive	inactive	inactive	inactive	inactive	inactive	inactive	
O=C(O)COc1ccccc1	inactive	inactive	inactive	inactive	inactive	inactive	inactive	inactive	inactive	inactive	inactive	inactive		inactive	inactive	inactive	inactive	inactive	inactive	inactive
Nc1nc(N)nc(NC2CC2)n1	inactive	inactive	inactive	inactive	inactive	inactive	inactive	inactive	inactive	inactive	inactive	inactive	inactive	inactive	inactive	inactive	inactive	inactive	inactive	
O=[N+]([O-])c1ccc(Cl)cc1	inactive	inactive	inactive	inactive	inactive	inactive	inactive	inactive	inactive	inactive	inactive	inactive		inactive	inactive	inactive	inactive	inactive	inactive	inactive
[N-]=[N+]=CC(=O)OC[C@H](N)C(=O)O	inactive	inactive	inactive	inactive	inactive	inactive	inactive	inactive	inactive	inactive	inactive	inactive		inactive	inactive	inactive	inactive	inactive		
Cc1ccc(N=C=O)cc1N=C=O	inactive	inactive	inactive	inactive	inactive	19.8 µM (active)	inactive	inactive	inactive	inactive	inactive	inactive	inactive	inactive	inactive	inactive	inactive	inactive	inactive	
